# TROY NFkB inh = blocks TROY-dependent signaling in reporter cells | Q293 LMP1-TROYcd NF-kB luciferase reporter, 4 h | inhibition, % at 10 µM | 360,000 tested, 0.98% active | AID 1347056;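 active = compounds whose plate-normalised and pattern-corrected inhibition of the luciferase reporter signal at the single screening dose is 50% or more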
# Peg3 prom inh = inhibitors of Peg3 promoter; HeLa PEG-Prom luciferase reporter, luminescence, overnight; inhibition, % at 20 µM; 360,000 tested, 1.7% active; AID 588405;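 active = inhibition of at least 50% at 20 µM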
# TRPM1 prom inh = inhibitors of MITF-driven TRPM1 promoter in melanoma cells. SK-MEL-5 TRPM1 promoter luciferase, 24 h. inhibition, % at 12.5 µM. 330,000 tested, 0.83% active. AID 488899;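 active = mean inhibition across replicates of 60% or more, whatever share of single replicates reaches that level; inconclusive = some that reach 60%, reason not given; inactive = mean inhibition across replicates below 60%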
# Shn3 3UTR inh = reduces Shn3 3'UTR luciferase signal in osteoblasts. Clone20 osteoblast Shn3 3'UTR firefly luciferase, 24 h. 360,000 tested, 0.52% active. inhibition, % at 12.5 µM;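 active = mean inhibition of at least 75% with every replicate also reaching 75%; inconclusive = mean inhibition at least 75% but some replicate below; inactive = mean inhibition below 75%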;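 note: 0% = median of neutral control wells and 100% = pilot-screen positive control compound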
# LMP1 NFkB inh = Epstein-Barr LMP1 NF-kappaB reporter inhibition; inhibition, % at 12.5 µM; LMP1-induced NF-kappaB luciferase reporter cells, luminescence; 350,000 tested, 0.69% active; AID 504558; in the data active = inhibition above about 41%; inconclusive = no clear call, values can overlap the other calls;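 note: 0% = neutral control wells and 100% = reference inhibitor control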
# TWEAK-Fn14 inh = TWEAK-Fn14 signaling inhibition; TWEAK-stimulated Fn14 reporter cells, luciferase luminescence, 8 h; inhibition, % at 10 µM; 360,000 tested, 2% active; AID 1159606; in the data active = inhibition above about 50%
# * marks the source's active call; other numbers are inactive results; ? = inconclusive; . = not tested or not shown. Only some compounds are listed: those with a hit (about 4.1% of all), similar ones and a draw of the others.
SMILES,TROY NFkB inh,Peg3 prom inh,TRPM1 prom inh,Shn3 3UTR inh,LMP1 NFkB inh,TWEAK-Fn14 inh
Cc1nc2ccc(Br)cc2c(=O)n1-c1ccc([N+](=O)[O-])c(C(F)(F)F)c1,56*,11,2,-4,11,36
Cc1nc2ccsc2c(=O)n1-c1ccccc1Cl,4,5,2,10,6,8
CC(=O)OC1CC(OC2C(O)CC(OC3C(O)CC(OC4CCC5(C)C(CCC6C5CCC5(C)C(C7=CC(=O)OC7)C(O)CC65O)C4)OC3C)OC2C)OC(C)C1OC1OC(CO)C(O)C(O)C1O (configuration not stated),44,108*,86*,8,30,83*
CC(=O)N1Cc2cnnn2-c2ccccc2C1(C#N)Cc1ccccc1 (configuration not stated),-1,-6,1,-12,-7,1
Cc1cccc(-n2c(O)c(/C=C3/C(c4ccccc4)=Nc4ccccc43)c(=O)[nH]c2=O)c1,-1,-57,-15,4,2,53*
N#CC(C#N)=Cc1ccc(O)c(O)c1,-14,-7,2,-8,-3,-5
Cc1cc(C)c(N=Cc2c(O)[nH]c(=O)[nH]c2=O)c(C)c1,-1,51*,32,-27,4,-7
O=c1[nH]c2ccccc2n1C1CCN(C(c2nnnn2-c2ccc3c(c2)OCCO3)C2CC2)CC1 (configuration not stated),8,78*,.,12,.,43
Cc1ccc(Cn2cc(C=O)c3ccccc32)cc1,30,63*,-2,16,36,38
COc1ccc(CCn2c(O)c(/C=N/N3CCOCC3)c(=O)[nH]c2=O)cc1OC,-12,-13,.,-12,.,-5
Cc1c(NS(=O)(=O)c2ccccc2)ccc([N+](=O)[O-])c1Cl,59*,43,10,18,8,46
O=C1NCN(c2ccccc2)C12CCN(C(c1ccccc1OC(F)(F)F)c1nnnn1Cc1ccccc1)CC2 (configuration not stated),21,91*,.,21,.,48
CC1(C)CN(S(=O)(=O)OCC(Cl)(Cl)Cl)C(=O)N1,-1,-8,1,-4,5,0
CCN1C[C@]2(COC)CC[C@H](O)[C@@]34C5C[C@H]6[C@H](O)C5[C@](O)(C[C@H]6OC)[C@@H]([C@H](OC)C23)[C@@H]14 (some centres not stated),-19,-9,.,14,.,2
Cc1cccc(CN2CCN(c3ccc(Cl)cc3)CC2)c1,15,11,-13,13,0,10
CC12CCC3C(CCC4(O)CC(O)CCC34C=O)C1(O)CCC2C1=CC(=O)OC1 (configuration not stated),46,104*,82*,-21,?,71*
Cc1ccc(CN2C3CCCC2CC(NC(=S)NCc2ccccc2)C3)cc1 (configuration not stated),11,0,-15,16,-1,-3
O=c1[nH]c(=O)n(-c2ccccc2F)c(O)c1/C=C1\C=Nc2ccccc21,2,35,23,38,0,54*
COCCNC(=O)N1[C@H]2CC[C@@H]1C(C(=O)OC)=C(c1ccc(OC(F)(F)F)cc1)C2,-1,12,18,-5,4,-1
CN(C)C(=O)Oc1ccc2c(c1)O/C(=C\c1cccc(Cl)c1)C2=O,-42,-150,-65,-38,-21,0
CN(CCc1nnc(N)s1)[N+](=O)[O-],-9,6,3,-26,6,2
CC(C)c1ccc(N2C(=O)CC(=O)NC2=O)cc1,-8,12,8,-10,-5,19
COC(=O)C1=C(C(=O)OC)C2OC1c1cc3ccccc3cc12,-11,95*,112*,95*,36,13
C[C@]12CCC3C(CC[C@H]4C[C@H](O)CC[C@]34C)C1CCC2=O (some centres not stated),-8,21,2,86*,6,-1
C=C1C(=O)OC2CC3(C)OC3CCC(C)=CC(OC(C)=O)C12 (configuration not stated),52*,95*,70*,2,55*,76*
SMILES,TROY NFkB inh,Peg3 prom inh,TRPM1 prom inh,Shn3 3UTR inh,LMP1 NFkB inh,TWEAK-Fn14 inh
CN1C2CCC1/C(=C/c1ccccn1)C(=O)/C2=C\c1ccccn1,42,99*,97*,93*,93*,100*
CCCCCc1nc2c(c(=O)c3ccccc3n2C)c(=O)n1C1CCCCCC1,89*,72*,8,90*,1,44
CC(=O)O/C(=C1\CC2C3CC=C4CC(OC(C)=O)CCC4(C)C3CCC2(C)C1=O)C(F)(F)F (configuration not stated),19,63*,14,61,18,15
N#CC(C#N)=Cc1ccc(-c2ccccc2F)o1,11,-32,5,13,-20,70*
Cc1cccc(-n2c(/C=C/c3ccc([N+](=O)[O-])o3)nc3ccccc3c2=O)c1,-6,86*,86*,-47,84*,95*
O=C1Nc2ccccc2/C1=C/c1cnc[nH]1,2,-11,17,-5,-1,8
COC1C(OC(=O)c2ccc(C)[nH]2)C(O)C(Oc2ccc3c(O)c(NC(=O)c4ccc(O)c(CC=C(C)C)c4)c(=O)oc3c2Cl)OC1(C)C (configuration not stated),55*,19,13,23,-4,10
C[n+]1c(-c2ccccc2)c2cc(N)ccc2c2ccc(N)cc21,0,74*,62*,67,0,9
CCCC1(CC(C)C)C(=O)NC(=S)NC1=O,-6,0,2,1,-3,-7
CCc1n[nH]c(CCN)n1,8,13,11,8,0,8
COC(=O)C1=C(c2ccc(OCc3ccccc3)cc2)C[C@@H]2CC[C@H]1N2C(=O)NCc1ccccc1C(F)(F)F,-3,21,.,51,1,20
O=c1c(C=NCc2cccs2)c(O)n(C2CCCCC2)c(=O)n1C1CCCCC1,3,22,0,9,-7,19
O=C1CNC(c2ccccc2Cl)c2cc(Br)ccc2N1 (configuration not stated),2,2,5,-21,6,30
Nc1ccccc1C(=O)OCCOc1ccccc1,10,-186,-76,-10,-14,67*
O=C(N/N=C/c1c(O)n(C2CCCCC2)c(=S)[nH]c1=O)c1ccccc1,-18,2,6,-18,10,-3
C=CCOC(=O)c1ccccc1N,-1,-15,0,1,-3,7
